# Literature values in PubChem BioAssay AID977608.
# Hit rate of the full screen: of about 4,300 compounds, about 4,300 (100%) were called active. Cut-off not given; nearly all actives show IC50 up to about 1400 µM. The set was probably picked from earlier hits. Some of the results follow. Where a SMILES comes first, the peptide text is derived from it. [ ]: non-standard residue; d: D form. The star is where a group is joined. Thr(P(OH)3+) = C[C@@H](O[P+](O)(O)O)[C@H](N)C(=O)O; Pentanoyl(5-cHex) = O=C(CCCCC1CCCCC1)*; Ahx = NCCCCCC(=O)O
# Experiment: protein-ligand inhibition affinities from structures – PDB-derived complexes (AID 977608)
structure (smiles),measurement,setting,value
NCC[C@H](C1CC=CC1)n1cc(-c2ncnc3[nH]ccc23)cn1,IC50,"literature IC50, protein: Proto-oncogene tyrosine-protein kinase Src, PDB entry 4u5j",2.93 µM (active)
O=CC[C@@H](NC(=O)OC1CCCC1)c1ccccc1,IC50,"literature IC50, protein: RHOMBOID PROTEASE GLPG, PDB entry 3zmh",5.27 µM (active)
CC(C)COC(=O)N[C@H](CC=O)c1ccccc1,IC50,"literature IC50, protein: RHOMBOID PROTEASE GLPG, PDB entry 3zmj",11.7 µM (active)
O=CC[C@@H](NC(=O)Oc1ccccc1)c1ccccc1,IC50,"literature IC50, protein: RHOMBOID PROTEASE GLPG, PDB entry 3zmi",1.12 µM (active)
same,IC50,"literature IC50, protein: RHOMBOID PROTEASE GLPG, PDB entry 3zot",1.12 µM (active)
CSCC[C@H](NC(=O)[C@@H](NC(=O)[C@H](CO)NC(=O)[C@H](Cc1cnc[nH]1)NC(=O)[C@H](CC(C)C)NC(=O)[C@@H]1CCCN1C(=O)CCCCCNC(=O)CCCCC1CCCCC1)[C@@H](C)O[P+](O)(O)O)C(N)=O ({Pentanoyl(5-cHex)-Ahx}-PLHS[Thr(P(OH)3+)]M-NH2),IC50,"literature IC50, protein: Serine/threonine-protein kinase PLK1, PDB entry 4lkm",0.46 µM (active)
CSCC[C@H](NC(=O)[C@@H](NC(=O)[C@H](CO)NC(=O)[C@H](Cc1cnc[nH]1)NC(=O)[C@H](CC(C)C)NC(=O)[C@@H]1CCCN1C(=O)CC12CC3CC(CC(C3)C1)C2)[C@@H](C)O[P+](O)(O)O)C(N)=O (HELM PEPTIDE1{[O=C(CC12CC3CC(CC(C3)C1)C2)[*:2]].P.L.H.S.[C[C@@H](O[P+](O)(O)O)[C@H](N[*:1])C(=O)[*:2]].M.[am]}$$$$V2.0),IC50,"literature IC50, protein: Serine/threonine-protein kinase PLK1, PDB entry 4lkl",0.82 µM (active)
Cc1[nH]c2ccccc2c1CCNC(=O)c1ccccc1F,IC50,"literature IC50, protein: Arp2/3 complex, PDB entry 3ukr",12 µM (active)
NC1CCC(Nc2nccc(-c3cccnc3Oc3ccc(NS(=O)(=O)c4ccccc4)c4ccccc34)n2)CC1 (stereo unspecified),IC50,"literature IC50, protein: Mitogen-activated protein kinase 10 JNK3, PDB entry 4u79",0.4 µM (active)
O=C(COc1ccccc1[P+](O)(O)O)Nc1cc(Cl)cc(Cl)c1,IC50,"literature IC50, protein: 14-3-3 protein sigma, PDB entry 4dhs",16 µM (active)
O=C(COc1ccccc1[P+](O)(O)O)Nc1cccc(Cl)c1,IC50,"literature IC50, protein: 14-3-3 protein sigma, PDB entry 4dhq",32 µM (active)
COc1ccc(OC)c(NC(=O)COc2ccccc2[P+](O)(O)O)c1,IC50,"literature IC50, protein: 14-3-3 protein sigma, PDB entry 3t0m",116 µM (active)
COc1cccc(NC(=O)COc2ccccc2[P+](O)(O)O)c1,IC50,"literature IC50, protein: 14-3-3 protein sigma, PDB entry 4dho",118 µM (active)
O=C(COc1ccccc1[P+](O)(O)O)Nc1cccc(C(F)(F)F)c1,IC50,"literature IC50, protein: 14-3-3 protein sigma, PDB entry 4dhm",165 µM (active)
NC1=N[C@@]2(c3cc(NC(=O)c4ccc(F)cn4)ccc3F)COC[C@H]2CS1,IC50,"literature IC50, protein: Beta-secretase 1 BACE1, PDB entry 4x7i",0.0203 µM (active)
Cc1nc(-c2ccccn2)nc(N[C@H](Cc2ccccc2)C(N)=O)c1Cl,IC50,"literature IC50, protein: Methionine aminopeptidase 1, PDB entry 4iku",1.79 µM (active)
CCC(C)(C)c1nn(CCO)c2c1NC(c1ccc(-n3ccnc3C)cc1)CNC2=O (stereo unspecified),IC50,"literature IC50, protein: cGMP-dependent 3',5'-cyclic phosphodiesterase, PDB entry 4jib",0.045 µM (active)
COC(=O)N[C@@H](CC(C)C)C(=O)N[C@H](CO)C[C@@H]1CCNC1=O,IC50,"literature IC50, protein: 3C-like protease, PDB entry 3ur9",0.49 µM (active)
CC(C)C[C@H](NC(=O)OCc1ccccc1)C(=O)N[C@H](CO)C[C@@H]1CCNC1=O,IC50,"literature IC50, protein: 3C-like proteinase, PDB entry 4f49",0.82 µM (active)
same,IC50,"literature IC50, protein: Genome polyprotein, PDB entry 4dcd",1.77 µM (active)
CC(C)C[C@H](NC(=O)OCc1ccccc1)C(=O)N[C@@H](CC(C)C)C(=O)N[C@@H](CC(C)C)[C@@H](O)[C@H](C)CO,IC50,"literature IC50, protein: Proteasome subunit alpha CP, PDB entry 4no9",0.015 µM (active)
CC[C@H](C)[C@H](CO)[C@@H](O)C(=O)N[C@H]1C[C@H]1C[C@@H](CCc1ccccc1)NC(=O)[C@H](C)NC(=O)OCc1ccccc1,IC50,"literature IC50, protein: Proteasome, PDB entry 4j70",5.7 µM (active)
c1cc2cnc3sccc3c2cn1,IC50,"literature IC50, protein: DUAL SPECIFICITY PROTEIN KINASE TTK, PDB entry 4bhz",53.5 µM (active)
c1cc2c(cn1)cnc1sccc12,IC50,"literature IC50, protein: DUAL SPECIFICITY PROTEIN KINASE TTK, PDB entry 4bi2",94.1 µM (active)
c1cc2cnc3ccsc3c2cn1,IC50,"literature IC50, protein: DUAL SPECIFICITY PROTEIN KINASE TTK, PDB entry 4bi1",69.1 µM (active)
Cc1cccc2c1CCN(C(=O)[C@@H]1CCCC[C@@H]1C(=O)O)[C@@H]2CN1Cc2ccccc2C1=O,IC50,"literature IC50, protein: Kelch-like ECH-associated protein 1, keap1 kelch domain, PDB entry 4l7d",0.75 µM (active)
O=C(O)[C@H]1CCCC[C@H]1C(=O)N1CCc2ccccc2[C@H]1CN1Cc2ccccc2C1=O,IC50,"literature IC50, protein: Kelch-like ECH-associated protein 1, keap1 kelch domain, PDB entry 4n1b",1.1 µM (active)
Cn1c(=O)c(C(=O)NCC(=O)O)c(O)c2ccccc21,IC50,"literature IC50, protein: EGL NINE HOMOLOG 1, PDB entry 4bqw",0.033 µM (active)
CO[C@H]1CN(c2nc(-c3ncnn3C)c(C(=O)O)s2)CC[C@H]1NC(=O)c1[nH]c(C)c(Cl)c1Br,IC50,"literature IC50, protein: DNA GYRASE SUBUNIT B, PDB entry 4bae",0.003 µM (active)
Nc1ccc(CC(=O)OCCc2ccccc2)c(C=O)c1,IC50,"literature IC50, protein: RHOMBOID PROTEASE GLPG, PDB entry 3zeb",0.74 µM (active)
Cc1ccc(S(=O)(=O)Nc2cc(Oc3ccccc3)ccc2C(=O)O)cc1,IC50,"literature IC50, protein: Genome polyprotein, PDB entry 4j0a",0.16 µM (active)
